# Screens as filed in PubChem.
# Only some compounds are listed: those with a hit (about 3.7% of all), similar ones and a draw of the others.
# tim23-1 inh: inhibits growth of tim23-1 mutant yeast; inhibition, % at 20 µM; 330,000 tested, 1.3% active; AID 463212; S. cerevisiae tim23-1 growth, BacTiter-Glo luminescence, 24 h;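 active means growth inhibition of the mutant yeast at or above 50%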;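 further: temperature-sensitive mutant grown at 25 °C; plate controls were DMSO-treated mutant yeast for no effect and medium wells lacking yeast for full effect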
# NLRP3 yeast inh: inhibitors of NALP3 inflammasome in yeast. AID 2825. 330,000 tested, 0.39% active. inhibition, % at 10 µM. Yeast reconstituted NLRP3/ASC/caspase-1, beta-gal luminescence, 24 h;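 active means inhibition of 50% or more; inactive means inhibition below 50%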;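 further: plate controls were induced DMSO wells for no effect and uninduced yeast grown without galactose for full effect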
# TIM10 inh: growth inhibitors of TIM10 yeast strain; inhibition, % at 10 µM; S. cerevisiae TIM10 strain growth, BacTiter-Glo luminescence, 24 h; 330,000 tested, 1.4% active;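 active means inhibition of 40% or more at the single tested concentration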;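 further: wild-type TIM10 isogenic control strain grown at permissive 25 °C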
# tim10-1 inh: tim10-1 yeast growth inhibition; AID 463190; S. cerevisiae tim10-1 ts strain growth, BacTiter-Glo, 24 h; 330,000 tested, 2.2% active; inhibition, % at 20 µM;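 active means inhibition of at least 40%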;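 further: mutant grown at 25 °C; 0% = DMSO wells with yeast and 100% = wells holding no yeast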
# PfHsp90 set2: reduces growth (ATP signal) of yeast expressing P. falciparum Hsp90. S. cerevisiae expressing PfHsp90, BacTiter-Glo ATP, 48 h; yeast lacking PDR1 and PDR3 efflux regulators. inhibition, % at 9.4 µM. 310,000 tested, 0.32% active. AID 504621;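 active means every replicate shows inhibition above about 80%, whatever the replicate mean, limit read from the data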;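 further: 0% = DMSO neutral controls and 100% = 20 µM radicicol positive controls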
# NALP3 yeast conf: NALP3 inhibition confirmation in yeast. shares compounds with NLRP3 yeast inh. yeast expressing human NALP3, luminescence. inhibition, % at 10 µM. 1,300 tested, 81% active. AID 435006; in the data active means inhibition above about 48%
# Casp1-ASC yeast: active in yeast caspase-1-ASC counter-screen for NALP3 inhibitors | shares compounds with NLRP3 yeast inh | yeast expressing Caspase-1-ASC, luminescence counter screen | inhibition, % at 10 µM | 1,000 tested, 66% active | AID 488784
# NALP3 yeast rt: retest-confirmed inhibitor of NALP3 in yeast | shares compounds with NLRP3 yeast inh | yeast expressing human NALP3, luminescence read-out | inhibition, % at 10 µM | 1,000 tested, 53% active | AID 488794
# * hit, by the source's call; . = no result given. Unless noted, no stated cut-off is given here; in the data, active means inhibition above about 50%; inactive means the rest.
SMILES,tim23-1 inh,NLRP3 yeast inh,TIM10 inh,tim10-1 inh,PfHsp90 set2,others
CC1=CC(C)CC(C)OC(=O)CC(c2ccc(O)cc2)NC(=O)C(Cc2c(Br)[nH]c3ccccc23)N(C)C(=O)C(C)NC(=O)C(C)C1 (configuration not stated),.,.,.,.,104.8*,
C[C@]12CC[C@H](OC(=O)CCC(=O)O)CC1=CCC1C2CC[C@@]2(C)C1CC[C@@H]2OC(=O)CCC(=O)O (some centres not stated),20.8,37.2,-5.7,-2.8,-13.2,
COC(=O)C1=C(c2ccc3ccccc3c2)C[C@@H]2CC[C@H]1N2C(=O)NC1CCCCC1,43.3,10.2,25.8,21.7,-12.8,
NC(N)=Nc1ccc2[nH]c3c(c2c1)C[C@@]1(O)[C@H]2Cc4ccc(O)c5c4[C@@]1(CCN2CC1CC1)C3O5 (some centres not stated),-63.9,4.4,-22.9,-17.9,.,
COc1cc2c(cc1/C=C/[N+](=O)[O-])OCO2,.,.,.,.,106.2*,
Clc1ccc(COC(Cn2ccnc2)c2ccc(Cl)cc2Cl)cc1 (configuration not stated),49.4,3.3,-91.5,-26.5,83.0*,
CC12CCC3C(CC=C4CC(O)CCC43C)C1C/C(=C\N1CCCC1)C2=O (configuration not stated),7.1,59.4*,-24.0,0.0,.,NALP3 yeast conf=42.6
O=c1c2ccccc2[nH]c(=S)n1-c1ccc2c(c1)OCCO2,3.4,6.5,4.1,-5.9,1.3,
Clc1ccc(CSC(Cn2ccnc2)c2ccc(Cl)cc2Cl)cc1 (configuration not stated),5.5,4.8,-166.6,-37.4,90.3*,
C[C@]12CCC3[C@@H](CC[C@@H]4C[C@H](O)CC[C@]34C)[C@@H]1CCC2=O (some centres not stated),43.8,66.6*,9.9,30.5,-0.3,NALP3 yeast conf=61.5*;Casp1-ASC yeast=70.6*;NALP3 yeast rt=60.6*
C[C@]12CCC(=O)C[C@H]1CC[C@@H]1[C@@H]2CC[C@]2(C)[C@@H](O)CC[C@@H]12,22.2,59.4*,-2.2,22.4,.,NALP3 yeast conf=73.0*
CN1C(=O)/C(=C/c2ccc(Cl)s2)C(=O)NC1=S,.,.,.,.,93.9*,
Oc1ccc(O)c2c1C1(Cl)C(Cl)=C(Cl)C2(Cl)C1(Cl)Cl,.,.,.,.,106.6*,
COc1ccc(C=O)cc1O,9.7,-0.1,-5.5,9.8,3.1,
C[C@]12CCC(=O)C=C1CCC1C2CC[C@@]2(C)C1CC[C@@H]2O (some centres not stated),22.4,52.9*,-27.5,-33.5,-0.6,NALP3 yeast conf=60.4*
C[C@]12CC[C@H](O)C[C@H]1CC[C@@H]1[C@@H]2CC[C@]2(C)[C@@H](C3=CC(=O)OC3)CC[C@]12O,13.4,28.4,6.3,-0.2,-9.1,
CC1CCN(C(CC(=O)c2ccccc2)C(=O)c2ccccc2)CC1 (configuration not stated),.,.,.,.,112.9*,
ClCCOCOCCCl,-13.4,0.4,3.7,-18.8,-9.7,
Oc1c(Cl)cccc1Cc1cc(Cl)cc(Cl)c1O,.,.,.,.,109.2*,
COc1cc2cc(C(=O)N3CC(COS(C)(=O)=O)c4ccc(O)cc43)[nH]c2c(OC)c1OC (configuration not stated),.,.,.,.,104.4*,
C[C@H]1CC2C3CC=C4C[C@@H](O)CC[C@]4(C)C3CC[C@]2(C)[C@H]1O (some centres not stated),22.1,53.9*,21.5,7.5,15.5,NALP3 yeast conf=48.4
CCOC(=O)C1=Nc2ccccc2/C1=C\c1c(O)n(C)c(=O)n(C)c1=O,36.9,53.0*,-8.5,-25.8,3.0,NALP3 yeast conf=44.8
CC(c1ccccc1)n1cncc1C(=O)O (configuration not stated),-7.7,21.7,-9.2,-2.8,-9.2,
c1ccc2sc(NC3=NCCN3)nc2c1,23.7,96.7*,7.5,28.5,-2.9,NALP3 yeast conf=94.9*;Casp1-ASC yeast=99.3*;NALP3 yeast rt=98.2*
O=C(Nc1ccccc1)N1CCC2(CC1)OCCO2,8.5,12.2,-14.8,0.4,.,
SMILES,tim23-1 inh,NLRP3 yeast inh,TIM10 inh,tim10-1 inh,PfHsp90 set2,others
CC12CC1(C)C(=O)N(c1cc(Cl)cc(Cl)c1)C2=O (configuration not stated),.,.,.,.,10.4,
CC1CCOC(=O)C=CC=CC(=O)OC2CC3OC4C5OC5(C)C(O)CC4(COC(=O)C1O)C2(C)C31CO1 (configuration not stated),.,.,.,.,-8.3,
C[C@]12CCC3C(CC[C@H]4C[C@@H](O)CC[C@]34C)C1[C@H]1CN=N[C@H]1[C@@H]2O (some centres not stated),0.2,37.4,-4.7,9.1,5.9,
C[C@]12CC[C@H](O)C[C@@H]1CC[C@@H]1[C@@H]2CC[C@]2(C)C(=O)CC[C@@H]12,-25.3,66.8*,-203.2,-59.6,3.6,NALP3 yeast conf=61.9*;Casp1-ASC yeast=62.0*;NALP3 yeast rt=41.5
CC1=CC2OC3CC4OC(=O)C=CC=CC(=O)OCCC(C)C(O)C(=O)OCC2(CC1)C4(C)C31CO1 (configuration not stated),.,.,.,.,105.3*,
CCCC1COC(Cn2cncn2)(c2ccc(Cl)cc2Cl)O1 (configuration not stated),-402.1,17.3,-47.4,-46.2,106.6*,
c1ccc(Cn2ccnc2)cc1,-10.7,2.5,4.7,-9.2,7.5,
C[C@]12CCC3C(CC[C@H]4C[C@@H](O)CC[C@]34C)C1CCC2=O (some centres not stated),-21.1,64.0*,-151.5,-86.1,-4.5,NALP3 yeast conf=66.2*;Casp1-ASC yeast=62.9*;NALP3 yeast rt=43.6
CCOC(=O)c1cc2c(cn1)[nH]c1ccccc12,20.2,21.2,0.1,1.6,-10.8,
Clc1ccc(CO/N=C(\Cn2ccnc2)c2ccc(Cl)cc2Cl)c(Cl)c1,-41.1,27.1,-72.3,32.6,.,
COP(=O)(OC)C(Nc1ccccc1)c1ccccc1 (configuration not stated),9.7,20.2,1.6,15.9,4.7,
C[C@]12CCC(=O)C=C1CCC1C2CC[C@@]2(C)C1CC[C@]2(C)O (some centres not stated),29.9,32.0,-1.1,-26.9,31.5,
CC12CCC3C(CC=C4CC5(CCC43C)OCCO5)C1CCC2=O (configuration not stated),-13.1,62.4*,-14.2,-10.5,16.3,NALP3 yeast conf=74.9*
O=S(=O)(c1ccc(Cl)cc1)N1CN2CCN(C2)C1,8.7,5.2,-0.5,7.4,11.1,
C[C@]12CCC(=O)C=C1C=C[C@@H]1[C@@H]2CC[C@@]2(C)[C@H]1CC[C@@]2(O)CCC(=O)O,-12.1,9.3,5.8,18.4,30.8,
Cc1ccsc1/C=C1\C(=O)NC(=S)N(C)C1=O,22.2,26.7,9.6,17.7,-6.3,
Cc1cc(OCC(=O)N[C@H](C(=O)O)c2ccccc2)c2c3c(c(=O)oc2c1)CCC3,5.2,7.3,-1.1,-1.1,6.8,
O=[N+]([O-])c1ccc(N2CCCC2)c(F)c1Br,10.3,52.2*,23.2,14.8,-1.9,NALP3 yeast conf=59.8*;Casp1-ASC yeast=71.5*;NALP3 yeast rt=61.8*
C[C@]12CCC3C(CC[C@H]4C[C@@H](O)CC[C@]34C)C1C[C@@H](Br)[C@H]2O (some centres not stated),-7.1,58.3*,-80.6,-65.7,.,NALP3 yeast conf=50.3*
